Compounds without any hit were thinned out: in the full panel of roughly 83,000, 20% have a hit.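 How to read the values: 0–100, growth inhibition (40 = 60% inhibited); 0, no net growth; -100 to 0, cell death (-40 = 40% of starting cells died; -100 = all dead).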 Values without a mark were called inactive. Activity calls are given as the source filed them. Rule for the calls: active = growth percent below 10; inactive = the rest.

Some test systems named below: NCI-H23 lung; NCI-H322M lung; HOP-62 NSCLC; NCI-H460 lung; HOP-92 NSCLC; NCI-H522 lung; A549/ATCC NSCLC; 786-0 renal; COLO 205 colon; DU-145 prostate; K-562 leukemia; MALME-3M melanoma; MDA-MB-231 breast; RXF 393 renal; SF-268 CNS; SF-295 CNS; SF-539 CNS; UACC-257 melanoma; M14 melanoma.
What all share (assay): NCI-60 one-dose screen, 48 h (100 = growth as untreated, 0 = no growth, -100 = all killed)
Holding throughout (conditions): 10 µM unless noted

Turning to `Cc1ccc2nc(-c3ccc(C(=O)N/N=C/c4ccc([N+](=O)[O-])cc4)cc3)[nH]c2c1`, the growth was 101% with NCI-H23 lung; 104% in the test with NCI-H322M lung; 108% with HOP-62 NSCLC; 102% in the test on NCI-H460 lung; 91.9% in the test on HOP-92 NSCLC; 95.1% with NCI-H522 lung. Also, the growth in the test on A549/ATCC NSCLC is 106%; in the test on 786-0 renal, 97.6%; in the test on COLO 205 colon it was 108%; with DU-145 prostate, 103%; with K-562 leukemia, 101%; in the test on MALME-3M melanoma, 92.2%. The growth was 97.3% in the test with MDA-MB-231 breast; 104% in the test with RXF 393 renal; 101% with SF-268 CNS; 111% in the test on SF-295 CNS; 97.5% in the test on SF-539 CNS; 108% with UACC-257 melanoma. The growth in the test on M14 melanoma was 102%.
`CC(C)Cc1nc(Nc2ccccc2)[nH]c(=O)c1C#N`: the growth is 33.8% in the test on NCI-H23 lung; 61% in the test on NCI-H322M lung; 82.7% in the test with HOP-62 NSCLC; 59.8% with NCI-H460 lung; -14% (active) in the test with HOP-92 NSCLC; 17.3% in the test on NCI-H522 lung. In addition, the growth is 57.3% in the test with A549/ATCC NSCLC; 72.6% in the test with 786-0 renal; 49.7% in the test with COLO 205 colon; 70.8% in the test on DU-145 prostate; 48.8% with K-562 leukemia; 72.6% in the test with MALME-3M melanoma. In addition, the growth was 47.9% in the test on MDA-MB-231 breast; 67.4% in the test with RXF 393 renal; 63.3% in the test on SF-268 CNS; 58.7% in the test on SF-295 CNS; 50.7% in the test with SF-539 CNS; 81.2% in the test with UACC-257 melanoma. The growth in the test with M14 melanoma was 53.2%.
For `O=C(CN1C(=O)S/C(=C\C(Cl)=C\c2ccccc2)C1=O)NC1CCS(=O)(=O)C1` (stereo unspecified), the growth in the test with NCI-H23 lung is 74.3%; with NCI-H322M lung, 95.7%; in the test with HOP-62 NSCLC it was 99.7%; in the test on NCI-H460 lung, 94.2%; with HOP-92 NSCLC, 80.4%; in the test on NCI-H522 lung it was 34.2%. Further, the growth with A549/ATCC NSCLC is 94.3%; with 786-0 renal it was 78.7%; with COLO 205 colon, 59%; in the test with DU-145 prostate it was 82.8%; in the test with K-562 leukemia, 15.3%; in the test with MALME-3M melanoma, 84.9%. In addition, the growth was 77% in the test on MDA-MB-231 breast; 26.7% in the test with RXF 393 renal; 94.4% in the test on SF-268 CNS; 85.3% with SF-295 CNS; 56.8% in the test on SF-539 CNS; 81.8% in the test on UACC-257 melanoma. Moreover, in the test on M14 melanoma, the growth was 64%.
Turning to `COc1cc(C=C2C(=O)NC(=S)NC2=O)cc(CN2CCCC2)c1O`, the growth in the test with NCI-H23 lung was 103%; with NCI-H322M lung, 105%; with HOP-62 NSCLC, 103%; in the test with NCI-H460 lung, 109%; with HOP-92 NSCLC, 92.8%; in the test with NCI-H522 lung, 96.4%. For the same compound, the growth in the test with A549/ATCC NSCLC is 96.6%; in the test on 786-0 renal, 102%; with COLO 205 colon it was 120%; in the test with DU-145 prostate, 113%; in the test on K-562 leukemia, 108%; in the test with MALME-3M melanoma, 108%. The growth with MDA-MB-231 breast was 111%; in the test on RXF 393 renal it was 103%; in the test on SF-268 CNS it was 99.6%; in the test with SF-295 CNS, 104%; in the test with SF-539 CNS, 101%; with UACC-257 melanoma, 98.8%. The growth in the test on M14 melanoma is 109%.
As to `COc1ccc2c(c1)oc1c(C)c3c(c(C)c12)C(=O)N(CCOS(C)(=O)=O)C3=O`, the growth is 94.2% in the test with NCI-H23 lung; 96.7% in the test on NCI-H322M lung; 103% in the test on HOP-62 NSCLC; 94% in the test on NCI-H460 lung; 113% in the test with HOP-92 NSCLC; 87.7% in the test with NCI-H522 lung. Also, the growth with A549/ATCC NSCLC was 109%; in the test with 786-0 renal, 95.2%; in the test on COLO 205 colon, 107%; with DU-145 prostate, 106%; in the test on K-562 leukemia, 96%; with MALME-3M melanoma, 90.1%. Also, the growth in the test on MDA-MB-231 breast is 90.7%; with RXF 393 renal it was 116%; in the test with SF-268 CNS, 92.3%; in the test with SF-295 CNS, 103%; in the test on SF-539 CNS, 92.2%; with UACC-257 melanoma, 125%. Moreover, in the test with M14 melanoma, the growth is 103%.
For the compound `c1cc(OCCN2CCCCC2)ccc1CNc1ccc2nc(CCC3CCCCC3)[nH]c2c1`, the growth in the test with NCI-H23 lung was 73.8%; with NCI-H322M lung, 74.6%; in the test on HOP-62 NSCLC, 54.2%; in the test on HOP-92 NSCLC, 26.7%; in the test on NCI-H522 lung it was 50.4%; with A549/ATCC NSCLC, 42.3%. For the same compound, the growth in the test on 786-0 renal is -61% (active); with COLO 205 colon, -66% (active); with DU-145 prostate, 59.9%; in the test with K-562 leukemia it was -1.42% (active); in the test with MALME-3M melanoma it was -85.9% (active); with MDA-MB-231 breast, 9.11% (active). Also, the growth in the test on RXF 393 renal is 11.9%; in the test on SF-268 CNS, 57.6%; in the test on SF-295 CNS, -38.6% (active); in the test with SF-539 CNS it was -73.3% (active); with UACC-257 melanoma, -75% (active); in the test with M14 melanoma it was -75% (active).
Take `COc1ccc2c(O)c(/C=C3\N=Nc4ncccc43)oc2c1C[C@@H]1CCNC[C@H]1F`: the growth is -33.1% (active) in the test with NCI-H23 lung; 3.89% (active) in the test on NCI-H322M lung; -30.5% (active) in the test on HOP-62 NSCLC; -51.2% (active) in the test with NCI-H460 lung; 98.7% in the test with HOP-92 NSCLC; -28.5% (active) with NCI-H522 lung. In addition, the growth in the test with A549/ATCC NSCLC was -24.1% (active); in the test on 786-0 renal, -78.3% (active); in the test with COLO 205 colon, -71.9% (active); in the test on DU-145 prostate, -19.7% (active); in the test on K-562 leukemia it was -26.4% (active); in the test with MALME-3M melanoma, -31.2% (active). The growth is -40% (active) in the test with MDA-MB-231 breast; -68.1% (active) in the test with RXF 393 renal; -31.1% (active) in the test with SF-268 CNS; 0.571% (active) with SF-295 CNS; -48.2% (active) in the test on SF-539 CNS; 13.7% in the test with UACC-257 melanoma. Further, in the test with M14 melanoma, the growth is -70.3% (active).
As for `COc1cc(/C=C/c2cn[nH]c2-c2ccc(C)cc2)cc(OC)c1OC`, the growth with NCI-H23 lung is 56.2%; in the test with NCI-H322M lung, 56.7%; in the test with HOP-62 NSCLC it was 33.8%; with NCI-H460 lung, 17.1%; in the test with HOP-92 NSCLC it was 45.6%; in the test on NCI-H522 lung, 23.1%. For the same compound, the growth with A549/ATCC NSCLC is 29.2%; in the test on 786-0 renal it was 37.1%; with COLO 205 colon, 12.6%; with DU-145 prostate, 43.4%; in the test on K-562 leukemia, 15.5%; with MALME-3M melanoma it was 52.3%. In addition, the growth was 47.4% in the test with MDA-MB-231 breast; 16.1% in the test on RXF 393 renal; 49.2% in the test on SF-268 CNS; 11.5% in the test on SF-295 CNS; 41.7% with SF-539 CNS; 39.5% in the test on UACC-257 melanoma. Moreover, in the test on M14 melanoma, the growth is -3.71% (active).

The values are drawn from PubChem BioAssay (NCI).
